Compounds without any hit were thinned out: in the full panel of roughly 83,000, 20% have a hit.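 Compound tested at a single concentration for 48 hours in 96-well plates; a percent growth value below 10 was scored as active.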 A number with no mark means an inactive call. The source made the active and inactive calls.
Legend:
Test in all cases: NCI-60 one-dose screen, 48 h (100 = growth as untreated, 0 = no growth, -100 = all killed)
Conditions in all cases: 10 µM unless noted
[1] = tested on: SR leukemia
[2] = tested on: RPMI-8226 leukemia
[3] = tested on: OVCAR-8 ovarian
[4] = tested on: OVCAR-5 ovarian
[5] = tested on: OVCAR-4 ovarian
[6] = tested on: SK-OV-3 ovarian
[7] = tested on: IGROV1 ovarian
[8] = tested on: OVCAR-3 ovarian
[9] = tested on: HS 578T breast
[10] = tested on: NCI/ADR-RES ovarian
[11] = tested on: T-47D breast
[12] = tested on: BT-549 breast
[13] = tested on: MDA-MB-435 melanoma
[14] = tested on: SW-620 colon
[15] = tested on: MCF7 breast
[16] = tested on: HCT-116 colon
[17] = tested on: HCC-2998 colon
[18] = tested on: KM12 colon

| SMILES | growth [1] | growth [2] | growth [3] | growth [4] | growth [5] | growth [6] | growth [7] | growth [8] | growth [9] | growth [10] | growth [11] | growth [12] | growth [13] | growth [14] | growth [15] | growth [16] | growth [17] | growth [18] |
| --- | --- | --- | --- | --- | --- | --- | --- | --- | --- | --- | --- | --- | --- | --- | --- | --- | --- | --- |
| Cn1ccnc1C(=O)/C=C/c1ccc(CC(=O)Nc2ccc(F)cc2)cc1 | 14.4% | 1.1% (active) | 12.7% | 65.5% | 30.3% | 85.4% | 39.3% | 6.19% (active) | 57.7% | 21.7% | 28.8% | 23.6% | 19.7% | 10.1% | 28% | 4.94% (active) | 85.4% | 6.52% (active) |
| CCCC/C=N/NC(=S)NCc1ccccc1 | 95% | 97.6% | 97.5% | 92.7% | 96.3% | 88.9% | 110% | 104% | 95% | 104% | 88.3% | 102% | 98.4% | 96.1% | 87.7% | 90.9% | 109% | 104% |
| CC(=O)OC[C@]12CC[C@@H](C(=O)CBr)[C@@H]1[C@H]1CC[C@@H]3[C@@]4(C)CC[C@H](OC(C)=O)C(C)(C)[C@@H]4CC[C@@]3(C)[C@]1(C)CC2 | 4.82% (active) | 91.4% | 81.9% | 102% | 94% | 90% | -1.69% (active) | 101% | 101% | 110% | 85.3% | 84% | 93.3% | 100% | 89% | 88.2% | 111% | 97.7% |
| c1ccc(Cn2cnc3ccc(-c4nc(-c5ccc6c(c5)ncn6C5CCCCC5)cn5ccnc45)cc32)cc1 | 5.45% (active) | -41.2% (active) | 2.45% (active) | -29% (active) | 16.8% | -22.2% (active) | 5.81% (active) | -35.7% (active) | 0.386% (active) | 0.531% (active) | -2.12% (active) | -44.7% (active) | -6.16% (active) | 2.17% (active) | 2.03% (active) | -75.7% (active) | -88% (active) | -39.4% (active) |
| NS(=O)(=O)c1ccc(CCN2C(=O)C3C(C2=O)C2(Cl)C(Cl)=C(Cl)C3(Cl)C2(Cl)Cl)cc1 (stereo not drawn) | 98.1% | 53% | 107% | 98.2% | 96.2% | 115% | 97.3% | 108% | 96.8% | 98.7% | 94.4% | 94.8% | 108% | 105% | 92.5% | 94% | 93.8% | 105% |
| CNC(=O)c1cncc(Cn2nc(C)c(NC(=O)c3ccc(COc4ccc(C(F)(F)F)cc4C)cc3)c2C)c1 | 25% | 42.7% | 55% | 98.1% | 43.5% | 76.7% | 62.7% | 41% | 92.7% | 96.4% | 29.7% | 32.4% | 66.6% | 102% | 37.5% | 44.7% | 77.8% | 74.8% |
| COc1cccc2c1c1nc3cc(C)c(C)cc3nc1n2CCN(C)C | 3.48% (active) | -8.21% (active) | 26.4% | 28.7% | 35% | 39% | 5.59% (active) | 32.6% | 54.4% | 25.1% | 30.1% | 68.8% | 31.3% | 12.6% | 4.64% (active) | 14.4% | 44.6% | 29.2% |
| CCOC(=O)CC1CSC(N/N=C/c2ccc(-n3cccn3)cc2)=N1 (stereo not drawn) | 98.3% | 99.1% | 97.8% | 115% | 109% | 111% | 114% | 110% | 97.8% | 101% | 106% | 116% | 110% | 106% | 98.1% | 98.7% | 103% | 103% |
| O=C1c2cccc3c(-c4ccc5c(c4)ncn5C4CCCCC4)ccc(c23)C(=O)N1CCO | 84.7% | 66.3% | 83.2% | 110% | 86% | 109% | 96.2% | 88.9% | 94.7% | 89.1% | 68% | 95.2% | 109% | 104% | 97.8% | 80% | 93.2% | 86.7% |
| O=S(=O)(NCCNc1nccc(-c2c(-c3cccc(O)c3)nc3occn23)n1)c1ccccc1 | 75.7% | 92.8% | 79.8% | 117% | 123% | 97.2% | 47.8% | 97.9% | 91.8% | 112% | 74% | 96% | 28.5% | 103% | 49.4% | 53.8% | 113% | 83.3% |
| Cc1cccc(-c2cn3ccnc3c(-c3ccc4ncn(Cc5ccccc5)c4c3)n2)c1 | 89% | 62.5% | 88.5% | 93.4% | 80.7% | 102% | 90.5% | 86% | 91.5% | 87.9% | 13.9% | 101% | 99.1% | 100% | 77.8% | 63.3% | 111% | 78% |
| O=C(Nc1ccc(Cl)cc1)c1cc(NCc2cc(O)ccc2O)ccc1O | 9.06% (active) | 4.92% (active) | 70.4% | 116% | 80.5% | 103% | 84.2% | 48.8% | 90% | 82.9% | 42.6% | 35.8% | 103% | 89.9% | 65.6% | 91.3% | 102% | 76.8% |
| Cn1ccnc1C(=O)/C=C/c1ccc(CC(=O)NC2CCCCC2)cc1 | 24.8% | 20.3% | 62.4% | 96.8% | 58.6% | 92.9% | 60.4% | 27.6% | 86.1% | 75.9% | 47.9% | 54.1% | 54.1% | 23.1% | 44.3% | 21.5% | 100% | 28.9% |
| O=C1c2ccc3c4c(ccc(c24)C(=O)N1CCCNCc1ccccc1Cl)C(=O)N(CCCNCc1ccccc1Cl)C3=O | -34.4% (active) | -28.9% (active) | -38.3% (active) | -39.2% (active) | -96.6% (active) | 28.3% | -34.1% (active) | -64.4% (active) | -22.9% (active) | -12.3% (active) | -25.5% (active) | -69% (active) | -43.7% (active) | -82.7% (active) | -78.2% (active) | -6.85% (active) | -85.5% (active) | -72.5% (active) |
| C=C(C)[C@@H]1CC[C@]2(C(=O)N[C@H](CO)Cc3ccccc3)CC[C@]3(C)[C@H](CC[C@@H]4[C@@]5(C)CCCNC(C)(C)[C@@H]5CC[C@]43C)[C@@H]12 | -56.8% (active) | -49.3% (active) | -76.3% (active) | -93.5% (active) | -80.9% (active) | -96.2% (active) | -78.8% (active) | -95.9% (active) | -60.5% (active) | -67.6% (active) | -58% (active) | -88.1% (active) | -93.6% (active) | -82.3% (active) | -69.7% (active) | -94.8% (active) | -84.7% (active) | -80.7% (active) |
| CC1=C(C(=O)/C=C/c2ccc(N(C)C)cc2)C(c2ccccc2)NC(=S)N1 (stereo not drawn) | 96.8% | 101% | 102% | 102% | 107% | 111% | 98.9% | 109% | 98.2% | 100% | 101% | 118% | 102% | 98.8% | 99.2% | 101% | 108% | 101% |

Reference: PubChem BioAssay (NCI)
